Here are results for ten compounds from PubChem BioAssay (EPA / NIEHS).

“And” between values parts separate entries of the source, which are not always exact repeats. Equal entries are not always repeated. Records with an inconclusive call do not appear. The source holds several records for some structures; these can differ, active in one and inactive in another. The source made the active and inactive calls. Rule for the calls, unless noted: active = hit-call score of the fitted dose curve at least 0.9, where 1 is the maximum; inactive = score below 0.9.

Experiment [1] in a line: BSK_BT_PBMCCytotoxicity: PBMC Cytotoxicity Assessment in the BioMAP Diversity Plus: BT Assay (AID 2284225).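 Note: PBMC viability measured by Alamar Blue dye reduction fluorescence.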 As to conditions: primary human B cells with PBMC. The method in brief:
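PBMC (75,000/well) pretreated with compound 1 h, then activated with SEB and TSST-1 (20 ng/mL each final), incubated 90 h; Alamar Blue added 6 h, fluorescence read at 546/580 nm. Fitted relative to DMSO.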

Read-out in experiment [2]: Secreted IgG (sIgG), gene 3500
The experiment in a line: BSK_BT_sIgG: BioMAP Diversity Plus: BT Assay for Secreted IgG (sIgG) Biomarker Activity (AID 2284226). The note with it: primary human B cells with PBMC. A digest of the protocol:
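Read-out: ELISA for secreted IgG after 24 h of chemical exposure in a B cell plus PBMC co-culture. Values reflect upward-direction fitting against DMSO negative controls.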

Experiment [3] in a line: BSK_BT_Bcell_Proliferation: Viability Assessment in the BioMAP Diversity Plus: BT Assay for B cell Proliferation (AID 2284227). As to conditions: primary human B cells with PBMC. The method in brief:
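Human B cells co-cultured with PBMC were dosed with test chemicals and relative cell number was quantified by SRB staining at 72 h. Cells were fixed in 10% TCA, stained with 0.1% SRB and read at 560 nm. Activity was fitted in the positive direction against DMSO.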

Read-out in experiment [4]: Interleukin 6 (IL6), IL6 (gene 3569)
In words: BSK_BT_xIL6: BioMAP Diversity Plus: BT Assay for Interleukin 6 (IL6) Biomarker Activity (AID 2284228). The note with it: primary human B cells with PBMC. A digest of the protocol: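 Readout: secreted IL-6 via Luminex xMAP multiplex, 24 h post-dosing. System: primary human B cells co-cultured with PBMC. Signal change scored relative to DMSO vehicle, positive fitting direction.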

Read-out in experiment [5]: Interleukin 17A (IL17A), IL17A (gene 3605)
The experiment in a line: BSK_BT_xIL17A: BioMAP Diversity Plus: BT Assay for Interleukin 17A (IL17A) Biomarker Activity (AID 2284229). The note with it: primary human B cells with PBMC. The method in brief:
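Luminex xMAP readout of secreted IL-17A; human B cell + PBMC co-culture; 24 h post-dose; positive-direction fit vs DMSO negative control.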

Read-out in experiment [6]: Tumor necrosis factor (Homo sapiens) (UniProt P01375)
The experiment in a line: BSK_BT_xTNFa: BioMAP Diversity Plus: BT Assay for Tumor necrosis factor alpha (TNF-alpha) Biomarker Activity (AID 2284230). The note with it: primary human B cells with PBMC. The method in brief: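 B cells with PBMC in co-culture, dosed and sampled at 24 h; secreted TNF-alpha measured by Luminex xMAP bead assay. Activity fitted in the gain direction against DMSO as negative control and baseline.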

Read-out in experiment [7]: Vascular cell adhesion molecule 1 (VCAM1), VCAM1 (gene 7412)
The experiment in a line: BSK_MyoF_VCAM1: BioMAP Diversity Plus: MyoF Assay for Vascular cell adhesion molecule 1 (VCAM1) Biomarker Activity (AID 2284231). As to conditions: primary human lung fibroblasts. The method in brief:
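MyoF system, lung fibroblasts; 24 h post-dose; VCAM-1 by ELISA; gain-of-signal fit vs DMSO baseline.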

Experiment [8] is described as follows: CCTE_Mundy_HCI_Cortical_Synap_Neur_Matur_NeuriteSpotCountPerNeuron: CCTE's Synaptogenesis and Neurite Maturation Assay in rat cortical cells for Neurite Spot Count per Neuron Count, Mundy Lab (AID 2284215). The method in brief:
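Read-out: neurite-associated synaptophysin puncta per neuron, imaged by high-content analysis after MAP2, synaptophysin and Hoechst staining. Rat primary cortical cultures, dosed DIV 7 through DIV 12; DMSO served as baseline.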

Experiment [9] can be described thus: TAMU_PeakParms_SingleDonor1434_Chronotropy: Texas A&M University (TAMU) 1.5-hr Human Induced Pluripotent Stem Cell (iPSC)-derived Cardiomyocytes Calcium (Ca+2) Flux Assay for Cardiotoxicity: Chronotropy (changes in peak frequency) (AID 2284217). The note with it: actives raise or lower the signal. A digest of the protocol: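 iPSC-derived cardiomyocytes (single donor 1434) dosed at 0.2, 1, 10 and 100 uM in 0.5% DMSO for 1.5 h at 37C; Ca2+ dye fluorescence gave average beat frequency. Zero-beat points removed; bidirectional fit versus DMSO, POD as EC05.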

Experiment [10] is described as follows: CCTE_Mundy_HCI_Cortical_Synap_Neur_Matur_SynapseCount: CCTE's Synaptogenesis and Neurite Maturation Assay in rat cortical cells for Synapse Count, Mundy Lab (AID 2284218). A digest of the protocol:
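Primary rat cortical culture; AraC DIV 5 to arrest glia; compound + media change DIV 7; terminated DIV 12. PFA/Hoechst fix, anti-MAP2 + anti-synaptophysin immunostain; HCI synapse count/neuron; DMSO = baseline.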

Experiment [11] can be described thus: CCTE_Mundy_HCI_Cortical_Synap_Neur_Matur_NeuriteCount: CCTE's Synaptogenesis and Neurite Maturation Assay in rat cortical cells for Neurite Count, Mundy Lab (AID 2284222).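 Note: exposure from day 7 to day 12 in vitro with readout at day 12.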 A digest of the protocol:
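Rat primary cortical cells; AraC added at DIV 5, chemicals dosed with media change at DIV 7 through DIV 12. MAP2/synaptophysin/Hoechst immunostaining, high-content imaging of neurite number; fitted relative to DMSO.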

The nature of experiment [12]: CCTE_Mundy_HCI_Cortical_Synap_Neur_Matur_CellBodySpotCount: CCTE's Synaptogenesis and Neurite Maturation Assay in rat cortical cells for Cell Body Spot Count, Mundy Lab (AID 2284223). A digest of the protocol: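 Read-out: cell body-associated synaptophysin puncta per neuron, imaged after MAP2, synaptophysin and Hoechst staining. Rat cortical cells, AraC DIV 5, chemical dosing DIV 7, fixation DIV 12. Activity fitted in positive direction relative to DMSO baseline.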

Experiment [13] in a line: TAMU_HCS_1.5hr_SingleDonor1434_Cytotoxicity: Cytotoxicity Assessment using High-content Screening (HCS) Fluorescent Imaging for the Texas A&M University (TAMU) 1.5-hr Human Induced Pluripotent Stem Cell (iPSC)-derived Cardiotoxicity Assay (AID 2284234; active = hit-call score of the fitted dose curve at least 0.9, where 1 is the maximum). A digest of the protocol:
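Human iPSC-derived cardiomyocytes dosed at 0.2, 1, 10, 100 uM final (0.5% DMSO) for 90 min at 37 C. Hoechst 33342-stained nuclei counted by 10x high-content imaging; POD is EC10, a 10% drop in total cell count versus DMSO.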

Experiment [14] can be described thus: TAMU_PeakParms_SingleDonor1434_QT: Texas A&M University (TAMU) 1.5-hr Human Induced Pluripotent Stem Cell (iPSC)-derived Cardiomyocytes Calcium (Ca+2) Flux Assay for Cardiotoxicity: QT (decay-rise ratio) (AID 2284235; active = hit-call score of the fitted dose curve at least 0.9, where 1 is the maximum). A digest of the protocol: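 iPSC-derived cardiomyocytes (single donor 1434) dosed at 0.2, 1, 10, 100 uM final in 0.5% DMSO, 90 min at 37C. Ca2+ flux fluorescence decay/rise ratio; EC05 (5% increase versus DMSO) as POD, excluding beat-arrest and severe-notch data.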

The nature of experiment [15]: CCTE_Mundy_HCI_hN2_NOG_NeuriteCount: CCTE's Neurite Outgrowth Assay in human hN2 cells for Neurite Count, Mundy Lab (AID 2284219; active = hit-call score of the fitted dose curve at least 0.9, where 1 is the maximum). The method in brief: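 In this morphology assay, hNP1-derived neurons received test chemical 2 h post-plating and were fixed two days later in warm paraformaldehyde/sucrose containing Hoechst 33342. Neurites, labelled by rabbit anti-βIII-tubulin (1:800) and Alexa Fluor-488 (1:500), were counted automatically.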

Experiment [16] can be described thus: CCTE_Mundy_HCI_hN2_NOG_NeuriteLength: CCTE's Neurite Outgrowth Assay in human hN2 cells for Neurite Length, Mundy Lab (AID 2284220; active = hit-call score of the fitted dose curve at least 0.9, where 1 is the maximum). A digest of the protocol:
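Read-out is neurite length from high-content imaging of βIII-tubulin/Alexa Fluor-488-labelled neurons, referenced to DMSO controls.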

Experiment [17] in a line: CCTE_Mundy_HCI_hN2_NOG_NeuronCount: CCTE's Neurite Outgrowth Assay in human hN2 cells for Neuron Count, Mundy Lab (AID 2284221; active = hit-call score of the fitted dose curve at least 0.9, where 1 is the maximum). A digest of the protocol: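 Read-out is the number of betaIII-tubulin-positive neurons imaged by automated high-content analysis, with DMSO as negative control.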
A short description of experiment [18]: CCTE_Mundy_HCI_hNP1_Pro_ResponderAvgInten: CCTE's Proliferation Assay in human neuroprogenitor cells, Mundy Lab (AID 2284224; active = hit-call score of the fitted dose curve at least 0.9, where 1 is the maximum;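 note: human neural progenitor cells hNP1 derived from WA09 embryonic stem cells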). The method in brief:
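Proliferation read as average intensity of BrdU-positive cells, imaged at 26.25 h post-dosing: chemical exposure started after 40–44 h culture, BrdU during final 4 h, paraformaldehyde fixation. Positive-direction fit relative to DMSO.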

Experiment [19] in a line: UKN2_HCS_IMR90_cell_viability: Viability Assessment in the University of Konstanz (UKN) Leist Lab Neural Crest Cell Migration Assay in human induced IMR90 Pluripotent Stem Cells (UKN2) (AID 2284233).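 Note: viability of neural crest cells differentiated from IMR90 iPSC measured by calcein-AM fluorescence imaging; cells exposed to compound for 24 h after a 24 h migration phase.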 The method in brief:
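Neural crest cells derived from IMR90 iPSC migrate into a stopper-free zone for 24 h in EGF/FGF medium, then are exposed to compound for 24 h. Viability assessed by calcein-AM and Hoechst staining with high-content imaging, fitted bidirectionally versus DMSO.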

Chain of Tumor necrosis factor (Homo sapiens) (P01375 whole entry, looked up): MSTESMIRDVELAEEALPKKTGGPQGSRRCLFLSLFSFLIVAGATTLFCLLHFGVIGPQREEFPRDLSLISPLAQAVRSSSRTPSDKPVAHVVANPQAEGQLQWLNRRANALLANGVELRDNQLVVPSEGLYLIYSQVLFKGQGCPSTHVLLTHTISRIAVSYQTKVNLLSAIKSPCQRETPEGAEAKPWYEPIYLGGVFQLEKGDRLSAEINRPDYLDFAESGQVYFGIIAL

On to `O=C(O)C(F)(F)OC(F)(F)C(F)(F)OC(F)(F)F`, for which the result in [1], in experiment [2], in experiment [3], in experiment [4], in experiment [5] and in experiment [6] was inactive. For the same compound, in experiment [7], the result was inactive. Besides, the AC50 (as a rule, the midpoint of the concentration-response curve, whichever way the signal moves) in experiment [3] was 12.6 µM (active).
As to `OCC(F)(F)OC(F)(F)C(F)(F)OC(F)(F)C(F)(F)OC(F)(F)F`, the AC50 is 30.7 µM (active) and 43.3 µM (active) in [1]; 50.4 µM (active) and 44.2 µM (active) in experiment [2]; 22.6 µM (active) and 52.7 µM (active) in [3]; 46.6 µM (active) and 45.2 µM (active) in experiment [4]; 49.2 µM (active) in experiment [5]; 50.4 µM (active) and 30 µM (active) in [6]. In experiment [7], the AC50 is 54.7 µM (active) and 40.5 µM (active). Moreover, the outcome in experiment [5] was inactive.
Consider `O=c1ssc(Cl)c1Cl`, for which the AC50 was 6.76 µM (active) in [1]; 3.62 µM (active) in experiment [2]; 6.31 µM (active) in experiment [3]; 6.42 µM (active) in experiment [4]; 4.51 µM (active) in [5]; 8.17 µM (active) in experiment [6]. In addition, the AC50 in [7] is 6.69 µM (active).
In the case of `CCCCC(CC)COP(=O)(Oc1ccccc1)Oc1ccccc1` (stereo not given), the outcome in experiment [8], in experiment [9], in experiment [10], in experiment [11], in [12] and in experiment [14] was inactive. The AC50 in [1] is 36.7 µM (active); in [2], 16.1 µM (active); in experiment [3], 31.3 µM (active); in [4], 20 µM (active); in experiment [5], 20 µM (active); in [6] it was 20 µM (active). Besides, the figures for the AC50 in [7] and in experiment [13] were 11.1 µM (active) and 50 µM (active), respectively.
For the compound `CCC1(c2ccccc2)C(=O)N=C(O)NC1=O` (stereo not given), the compound was called inactive in experiment [8], in [10], in experiment [15], in [16], in experiment [17] and in [11]. In addition, the compound was called inactive in [12]. In addition, the AC50 in [9] is 29.7 µM (active).
For `COP(N)(=S)OC`, the outcome in [1], in experiment [2], in experiment [3], in [4], in experiment [5] and in experiment [6] was inactive. In addition, the outcome in experiment [7] was inactive.
Regarding `CC(Cl)CN(C)C` (stereo not given), the result in [1], in experiment [2], in experiment [3], in experiment [4], in [5] and in [6] was inactive. In [7], the AC50 was 20 µM (active).
`CCOP(=S)(OCC)SCS(=O)(=O)CC`: the outcome in [1], in [2], in [3], in experiment [4], in [5] and in [6] was inactive. In addition, the result in experiment [7] was inactive.
Consider `O=C(O)C(F)(F)C(F)(F)C(=O)O`, for which the outcome in [1], in [2], in experiment [3], in experiment [4], in [5] and in [6] was inactive. The outcome in experiment [7] was inactive. In addition, the AC50 in [6] was 0.222 µM (active).
`O=C(O)C(F)(OC(F)(F)C(F)(F)C(F)(F)F)C(F)(F)F` (stereo not given): the compound was classed as inactive in [8], in experiment [10], in [11], in experiment [12], in experiment [18] and in experiment [1]. Besides, the result in experiment [2], in experiment [3], in [4], in experiment [5], in experiment [6] and in [7] was inactive. Moreover, the compound was classed as inactive in experiment [19]. The half-maximal activity concentration (AC50) in experiment [1] was 0.22 µM (active); in experiment [3], 220 nM (active) and 291 nM (active); in experiment [6] it was 6.18 µM (active).
